Results: PubChem BioAssay (Tox21)
Results filed as inconclusive are left out. Active and inactive are the calls of the source. Unless noted, calls come from the whole dose curve.

Assays:
[1] = Nuclear factor erythroid 2-related factor 2/antioxidant responsive element (Nrf2/ARE) small molecule agonists: luciferase reporter gene qHTS assay in human keratinocytes (AID 1919969); note: nearly all actives have a fitted effect of over 35% in size
[2] = molecular target: Gonadotropin-releasing hormone receptor (Homo sapiens) (UniProt P30968); experiment: Human gonadotropin-releasing hormone receptor (GnRHR) small molecule agonists, calcium flux assay in GnRHR-HEK293 cells (AID 1920063); note: nearly all actives have a fitted effect of over 35% in size
How it was run: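 We seeded human GnRHR-expressing HEK293 cells for 18 hours, loaded them with calcium dye for an hour at 37 C, added test compounds, and recorded fluorescence intensity kinetically for three minutes.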

[3] = molecular target: KiSS-1 receptor (Homo sapiens) (UniProt Q969F8); experiment: Human kisspeptin (KISS1R) small molecule agonists, calcium flux assay in KISS1R-HEK293 cells (AID 1920064; active = well fitted activation curve with a large enough effect in the repeat runs)
How it was run: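 Kinetic calcium assay, 1 s sampling over 3 min at Ex/Em 480/540, in HEK293 cells engineered with human KISS1R; compounds delivered in DMSO after 1 h dye loading.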

[4] = G protein-coupled receptor (GPCR) small molecule agonists, calcium flux assay: HEK293 wild type cell line counter screen (AID 1920065)
How it was run: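 Calcium-sensitive dye, loaded 1 h at 37 C into cells cultured 18 h, reports compound-evoked calcium release as fluorescence (Ex/Em 480/540), measured over 3 min. Agonist mode; 15-point titrations, triplicate.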

[5] = p53 small molecule agonists, cell-based qHTS assay with human liver microsomes (AID 1963577);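 note: p53 response element beta-lactamase reporter cells with liver microsomes plus NADPH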
How it was run: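 HLM-supplemented p53RE-bla reporter assay: 16 h compound exposure at 37 C, microsomes and NADPH each 0.5 mg/mL final, read by fluorescence intensity.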

[6] = p53 small molecule agonists, cell-based qHTS assay with rat liver microsomes (AID 1963578)
How it was run: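 Quantitative HTS of the Tox21 10K library: p53RE-bla cells, rat liver microsomes plus NADPH at 0.5 mg/mL final each, 16 h at 37 C, beta-lactamase fluorescence detection.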

[7] = p53 small molecule agonists, cell-based qHTS assay with human liver microsomes: qHTS cell viability counter screen (AID 1963579); note: nearly all actives have a fitted effect of over 45% in size
How it was run: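 Viability of p53RE-bla cells is measured as CellTiter-Glo luminescence following a 16 h, 37 C incubation with compound, liver microsomes from human donors and NADPH.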

[8] = p53 small molecule agonists, cell-based qHTS assay with rat liver microsomes: qHTS cell viability counter screen (AID 1963580); note: nearly all actives have a fitted effect of over 45% in size
How it was run: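 In HCT-116 cells carrying a p53 response element-bla reporter, compounds were metabolically activated in situ by rat liver microsomes with NADPH over 16 h. Cell ATP content then served as the cytotoxicity measure.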

[9] = p53 small molecule agonists, cell-based qHTS assay: qHTS cell viability counter screen (AID 1963581); note: nearly all actives have a fitted effect of over 45% in size
How it was run: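 Following 5 h attachment, HCT-116 p53RE-bla cells took up compound for 16 h at 37 C; the reporter was read with B/G FRET substrate (2 h RT), and viability then via CellTiter-Glo ATP luminescence.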

[10] = p53 small molecule agonists, cell-based qHTS assay (AID 1963582; active = well fitted activation curve with a large enough effect in the signal ratio in the repeat runs, not every such curve was filed as active; the % refers to the signal ratio)
How it was run: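 In this cell-based concentration-response screen, a p53 response element drives beta-lactamase; cells received DMSO-borne compounds after 5 h culture and were incubated a further 16 h before FRET substrate development.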

[11] = cAMP Responsive Elements (CRE) small molecule agonists, cell-based qHTS assay (AID 1963590)
How it was run: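 A CRE-responsive beta-lactamase reporter in HEK 293T cells was used. Treatment ran 3 h at 37 C; detection used LiveBLAzer B/G FRET substrate for 2 h at room temperature.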

[12] = cAMP Responsive Elements (CRE) small molecule antagonists, cell-based qHTS assay (AID 1963591; active = well fitted inhibition curve with a large enough effect in the signal ratio in the repeat runs, not every such curve was filed as active; the % refers to the signal ratio)
How it was run: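 HEK293T cells carrying a CRE-driven beta-lactamase reporter receive compound and NKH477 (0.25 uM final) for 3 h. Fluorescence from LiveBLAzer B/G FRET substrate is read after 2 h at room temperature.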

[13] = molecular target: Beta-2 adrenergic receptor (Homo sapiens) (UniProt P07550); experiment: Adrenergic beta2 receptor (ADRB2) small molecule antagonists, cell-based qHTS assay (AID 1963592); note: series mostly up to about 92 µM; nearly all actives have a fitted effect of over 50% in size
How it was run: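 Cells (CHO, stable ADRB2 overexpression) incubated 18-20hr at 37C; compounds added from DMSO; agonist mix (1nM isoproterenol, 100uM IBMX, 25uM Ro-20-1724) added; 0.5hr RT; d2-cAMP and anti-cAMP-cryptate added; 1hr RT; 665/615 nm read.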

[14] = molecular target: Beta-2 adrenergic receptor (Homo sapiens) (UniProt P07550); experiment: Adrenergic beta2 receptor (ADRB2) small molecule agonists, cell-based qHTS assay (AID 1963593);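 note: CHO cells stably overexpressing human ADRB2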
How it was run: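 CHO cells stably over-expressing ADRB2 were plated overnight at 37C, then dosed with compounds plus a stimulation mix containing 100uM IBMX and 25uM Ro-20-1724 for 0.5hr at room temperature. cAMP was measured by HTRF competition, 1hr.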

[15] = molecular target: D(2) dopamine receptor (Homo sapiens) (UniProt P14416); experiment: Dopamine D2 receptor (DRD2) small molecule antagonists, cell-based qHTS assay (AID 1963595; active = well fitted inhibition curve with a large enough effect in the signal ratio in the repeat runs, with a control signal flat; the % refers to the signal ratio)
How it was run: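 HEK293 cells stably expressing DRD2, preincubated with 0.1 mM Ro20-1724 and compounds 10 min, were stimulated with 200 nM NKH477 plus 12 nM quinpirole for 30 min at room temperature; cAMP measured by HTRF (665/620 nm).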

[16] = molecular target: 5-hydroxytryptamine receptor 2A (Homo sapiens) (UniProt P28223); experiment: 5-hydroxytryptamine receptor 2A (HTR2A) small molecule agonists, cell-based qHTS assay (AID 1963587); note: nearly all actives have a fitted effect of over 30% in size
How it was run: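 HTR2A-CHO cells, plated 18 h at 37 C/5% CO2, dye-loaded 1 h at 37 C; compounds in DMSO added by pin tool (agonist mode). Intracellular calcium flux read as kinetic fluorescence on FDSS over 2 min at 1 s intervals.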

[17] = molecular target: Muscarinic acetylcholine receptor M1 (Homo sapiens) (UniProt P11229); experiment: Cholinergic receptor muscarinic 1 (CHRM1) small molecule antagonists, cell-based qHTS assay (AID 1963588); note: nearly all actives have a fitted effect of over 40% in size
How it was run: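 CHRM1-CHO calcium-flux assay, antagonist mode. Cells were seeded 18 h, dye-loaded 1 h at 37 C and given compound for 5 min at RT, then acetylcholine was added at 50nM. FDSS fluorescence was read 3 min; 15 concentrations, three runs.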

[18] = molecular target: Muscarinic acetylcholine receptor M1 (Homo sapiens) (UniProt P11229); experiment: Cholinergic receptor muscarinic 1 (CHRM1) small molecule agonists, cell-based qHTS assay (AID 1963589); note: nearly all actives have a fitted effect of over 35% in size
How it was run: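 Measures agonist-induced intracellular calcium rise. Stable human CHRM1 CHO line, 1 h dye load at 37 C, compounds from DMSO, kinetic fluorescence read.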

[19] = molecular target: D(2) dopamine receptor (Homo sapiens) (UniProt P14416); experiment: Dopamine D2 receptor (DRD2) small molecule agonists, cell-based qHTS assay (AID 1963594); note: nearly all actives have a fitted effect of over 35% in size
How it was run: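 HEK293 cells stably expressing DRD2 were cultured 24 h at 37 C, then given Ro20-1724 (0.1 mM final) and compounds for 10 min at room temperature. NKH477 (200nM) was then added for 30 min. cAMP was read by HTRF.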

[20] = molecular target: 5-hydroxytryptamine receptor 2A (Homo sapiens) (UniProt P28223); experiment: 5-hydroxytryptamine receptor 2A (HTR2A) small molecule antagonists, cell-based qHTS assay (AID 1963586); note: nearly all actives have a fitted effect of over 45% in size
How it was run: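 Antagonist-mode intracellular calcium assay: DOI (4 nM) added after 5 min compound pre-incubation at room temperature to dye-loaded HTR2A-CHO cells. Fluorescence followed for 3 min, sampled every second.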
% is set by controls: 0 for no effect and ±100 for the full control effect.

Chain of Gonadotropin-releasing hormone receptor (Homo sapiens) (P30968 whole entry, looked up): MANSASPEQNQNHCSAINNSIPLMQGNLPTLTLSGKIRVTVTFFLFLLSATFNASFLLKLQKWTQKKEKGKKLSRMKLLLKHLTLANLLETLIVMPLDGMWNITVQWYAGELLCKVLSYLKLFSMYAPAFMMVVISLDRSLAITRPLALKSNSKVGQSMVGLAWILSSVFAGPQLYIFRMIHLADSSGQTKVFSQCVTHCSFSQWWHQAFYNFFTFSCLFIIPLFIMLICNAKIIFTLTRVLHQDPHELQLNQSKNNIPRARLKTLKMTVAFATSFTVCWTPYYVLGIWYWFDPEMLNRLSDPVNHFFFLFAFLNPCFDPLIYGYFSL
Chain of Muscarinic acetylcholine receptor M1 (Homo sapiens) (P11229 whole entry, looked up): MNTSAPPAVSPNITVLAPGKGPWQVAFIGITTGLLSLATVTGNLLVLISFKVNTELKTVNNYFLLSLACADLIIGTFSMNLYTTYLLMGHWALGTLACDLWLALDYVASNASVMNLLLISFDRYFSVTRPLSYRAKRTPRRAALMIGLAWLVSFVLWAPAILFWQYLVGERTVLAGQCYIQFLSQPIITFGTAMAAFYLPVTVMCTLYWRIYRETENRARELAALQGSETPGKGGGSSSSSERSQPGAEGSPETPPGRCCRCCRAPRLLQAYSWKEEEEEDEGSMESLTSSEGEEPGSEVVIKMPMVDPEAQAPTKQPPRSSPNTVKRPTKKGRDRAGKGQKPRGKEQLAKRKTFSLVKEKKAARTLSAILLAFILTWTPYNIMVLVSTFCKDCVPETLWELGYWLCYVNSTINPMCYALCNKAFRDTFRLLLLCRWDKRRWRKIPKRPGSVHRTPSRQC
Chain of D(2) dopamine receptor (Homo sapiens) (P14416 whole entry, looked up): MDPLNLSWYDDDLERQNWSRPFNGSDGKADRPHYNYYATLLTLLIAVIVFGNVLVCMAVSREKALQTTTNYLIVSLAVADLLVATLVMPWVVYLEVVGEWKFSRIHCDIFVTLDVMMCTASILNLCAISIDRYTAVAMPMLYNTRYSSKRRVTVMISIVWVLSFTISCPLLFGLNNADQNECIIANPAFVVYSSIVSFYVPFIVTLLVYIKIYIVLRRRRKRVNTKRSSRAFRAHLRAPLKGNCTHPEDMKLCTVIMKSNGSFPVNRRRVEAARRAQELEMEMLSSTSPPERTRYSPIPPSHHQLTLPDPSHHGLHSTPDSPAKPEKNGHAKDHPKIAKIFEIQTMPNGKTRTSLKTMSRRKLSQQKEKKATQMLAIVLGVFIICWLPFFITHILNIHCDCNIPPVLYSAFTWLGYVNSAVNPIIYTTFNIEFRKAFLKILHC
Chain of Beta-2 adrenergic receptor (Homo sapiens) (P07550 whole entry, looked up): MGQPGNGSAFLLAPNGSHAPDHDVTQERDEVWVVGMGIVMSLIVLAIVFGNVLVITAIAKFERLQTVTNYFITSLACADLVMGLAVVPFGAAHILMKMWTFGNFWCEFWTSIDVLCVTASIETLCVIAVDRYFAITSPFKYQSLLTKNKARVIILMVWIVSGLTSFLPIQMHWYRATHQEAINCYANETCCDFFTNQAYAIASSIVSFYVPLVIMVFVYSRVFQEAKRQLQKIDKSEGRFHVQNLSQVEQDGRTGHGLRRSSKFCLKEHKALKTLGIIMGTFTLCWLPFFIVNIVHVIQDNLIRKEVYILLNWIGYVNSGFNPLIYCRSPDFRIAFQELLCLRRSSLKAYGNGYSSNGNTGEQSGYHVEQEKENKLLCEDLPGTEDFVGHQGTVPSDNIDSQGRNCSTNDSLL
Chain of KiSS-1 receptor (Homo sapiens) (Q969F8 whole entry, looked up): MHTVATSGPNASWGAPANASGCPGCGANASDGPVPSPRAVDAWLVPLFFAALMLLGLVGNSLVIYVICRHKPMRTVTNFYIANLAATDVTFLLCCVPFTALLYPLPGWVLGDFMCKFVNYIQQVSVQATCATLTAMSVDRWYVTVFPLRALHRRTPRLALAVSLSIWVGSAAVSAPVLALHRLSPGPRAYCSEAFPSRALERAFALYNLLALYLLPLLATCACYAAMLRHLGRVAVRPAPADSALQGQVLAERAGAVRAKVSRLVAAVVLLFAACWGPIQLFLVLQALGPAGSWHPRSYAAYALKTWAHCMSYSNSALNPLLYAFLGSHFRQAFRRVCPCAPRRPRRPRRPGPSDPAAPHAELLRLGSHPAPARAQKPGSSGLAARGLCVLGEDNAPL
Chain of 5-hydroxytryptamine receptor 2A (Homo sapiens) (P28223 whole entry, looked up): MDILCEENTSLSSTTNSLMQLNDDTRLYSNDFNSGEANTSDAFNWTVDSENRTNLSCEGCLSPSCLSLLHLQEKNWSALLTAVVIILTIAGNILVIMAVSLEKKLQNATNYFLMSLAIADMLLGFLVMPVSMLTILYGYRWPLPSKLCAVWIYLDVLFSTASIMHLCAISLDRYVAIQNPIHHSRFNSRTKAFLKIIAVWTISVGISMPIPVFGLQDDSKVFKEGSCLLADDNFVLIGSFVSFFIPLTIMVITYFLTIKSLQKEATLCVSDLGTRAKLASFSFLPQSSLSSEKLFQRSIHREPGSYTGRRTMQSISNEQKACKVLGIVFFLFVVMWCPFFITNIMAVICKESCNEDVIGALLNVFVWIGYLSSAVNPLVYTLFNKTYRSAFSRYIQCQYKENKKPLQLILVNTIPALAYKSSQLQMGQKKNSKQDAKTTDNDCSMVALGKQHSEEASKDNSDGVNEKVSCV

O=NN(CCCl)C(=O)NC1CCCCC1
inactive: Potency [1] | Potency [2] | outcome [3] | outcome [4] | Potency [5] | Potency [6] | Potency [7] | Potency [8] | Potency [9] | Potency [10] | Potency [11] | Potency [12] | Potency [13] | Potency [14] | Potency [15]

NC(=O)NS(=O)(=O)c1ccc(N)cc1
inactive: Potency [1] | Potency [2] | outcome [3] | outcome [4] | Potency [5] | Potency [6] | Potency [7] | Potency [8] | Potency [9] | Potency [10] | Potency [16] | Potency [17] | Potency [18] | Potency [12] | Potency [13] | Potency [14] | Potency [19] | Potency [15]

CC(C)Oc1ccccc1O
inactive: Potency [1] | Potency [2] | outcome [3] | outcome [4] | Potency [5] | Potency [6] | Potency [7] | Potency [8] | Potency [10] | Potency [20] | Potency [16] | Potency [17] | Potency [18] | Potency [11] | Potency [12] | Potency [13] | Potency [14] | Potency [15]

CCC(C)CCCC(C)(C)O (stereo not given)
inactive: Potency [1] | Potency [2] | outcome [3] | outcome [4] | Potency [5] | Potency [6] | Potency [7] | Potency [8] | Potency [9] | Potency [20] | Potency [16] | Potency [18] | Potency [12] | Potency [13] | Potency [19] | Potency [15]

BrC/C=C/CBr
inactive: activity, positive = activation [1] -2.5% [at 19 µM] | activity change [2] 0.305% [at 11.8 µM, hits give high values] | activation [3] -0.639% [at 15.8 µM] | activation [4] 0.681% [at 11.8 µM] | activation [5] -4.84% [at 13.5 µM] | activation [6] -1.81% [at 13.6 µM] | activity change, negative = cytotoxicity [7] -4.11% [at 13.5 µM] | activity change, negative = cytotoxicity [8] -2.57% [at 13.5 µM] | activity, negative = inhibition [20] -12.9% [at 12.7 µM] | activation [16] -0.944% [at 15.9 µM] | activity, negative = inhibition [17] -3.79% [at 12.6 µM] | activation [18] 1.37% [at 15.8 µM] | activity change, negative = inhibition [13] -26% [at 19 µM] | Potency [14] | activation [19] -0.205% [at 19 µM] | activity change, negative = inhibition [15] 7.87% [at 18.9 µM]

Cc1[nH]cnc1CN1CCc2c(c3ccccc3n2C)C1=O
inactive: Potency [1] | Potency [2] | outcome [3] | outcome [4] | Potency [5] | Potency [6] | Potency [7] | Potency [8] | Potency [10] | Potency [11] | Potency [12] | Potency [13] | Potency [14] | Potency [19]

O=C(NC(Cc1cc(=O)[nH]c2ccccc12)C(=O)O)c1ccc(Cl)cc1 (stereo not given)
inactive: Potency [1] | Potency [2] | outcome [3] | outcome [4] | Potency [5] | Potency [6] | Potency [7] | Potency [8] | Potency [9] | Potency [10] | Potency [16] | Potency [17] | Potency [18] | Potency [11] | Potency [12] | Potency [13] | Potency [19] | Potency [15]
